Compounds with a hit are over-represented: about 1.1% of the library has one in this group of screens.
LAP4 TOR yeast: alters LAP4-GFP fluorescence in TOR pathway yeast screen. 320,000 tested, 0.34% active. S. cerevisiae LAP4-GFP multiplex, flow cytometry GFP, 3 h; median GFP as percent of DMSO wells. GFP response vs DMSO, % at 10 µM;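 active = GFP response vs DMSO above a set limit, about the screen mean plus 3 SD, cut at about 150% in these data; inconclusive = under 70 cell events counted for the yeast strain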
MEP2-GFP yeast: alters MEP2-GFP fluorescence in TOR pathway yeast screen. 330,000 tested, 0.51% active. S. cerevisiae MEP2-GFP strain, flow cytometry GFP, 3 h; 100% = DMSO control level. GFP response vs DMSO, % at 10 µM;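 active = GFP response versus DMSO above a set limit, roughly screen mean plus 3 SD, cut at about 180% in these data; inconclusive = fewer than 70 cells counted for a yeast strain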;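 note: median GFP fluorescence of the barcode-gated MEP2-GFP cells per well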
RPL19A TOR yeast: modulators of TOR pathway RPL19A-GFP in S. cerevisiae; 330,000 tested, 0.3% active; S. cerevisiae RPL19A-GFP strain, flow cytometry, 3 h; active compounds read low; percent response vs DMSO, % at 10 µM;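 active = percent response vs DMSO below 50%; inconclusive = fewer than 70 events counted for the yeast strain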;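 note: median channel GFP fluorescence of the barcoded RPL19A-GFP strain; ratio of sample median GFP to plate DMSO average so 100% = DMSO; lower means less RPL19A-GFP as with rapamycin TOR inhibition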
AGP1-GFP MLPCN: alters AGP1-GFP fluorescence in TOR pathway yeast screen | 320,000 tested, 0.02% active | GFP response vs DMSO, % at 10 µM | S. cerevisiae AGP1-GFP multiplex flow cytometry, 3 h; GFP as percent of DMSO wells | AID 2066;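 active = GFP response relative to DMSO above a set limit, near screen average plus 3 SD, cut at about 150% in these data; inconclusive = fewer than 70 cells counted for the yeast strain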;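 note: median GFP channel fluorescence of the gated AGP1 strain per well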
CIT2 TOR yeast: modulators of TOR pathway CIT2-GFP in S. cerevisiae; S. cerevisiae CIT2-GFP strain, flow cytometry, 3 h; 100 means same as DMSO wells; GFP response vs DMSO, % at 10 µM; 320,000 tested, 0.065% active; AID 2029;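 active = GFP response relative to DMSO above a set limit, near the screen mean plus 3 SD, cut at about 150% in these data; inconclusive = Fewer than 70 cells measured for a yeast strain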;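 note: ratio of well median GFP fluorescence to mean of DMSO wells on the plate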
VLA-4 inh: inhibition in a human VLA-4 binding assay. 330,000 tested, 0.2% active. P13612. VLA-4 expressing cells, ligand binding flow cytometry. inhibition, % (about 7 µM as worked out from the volumes in the protocol); in the data active = inhibition above about 50%
Target sequence (P13612 whole entry, looked up): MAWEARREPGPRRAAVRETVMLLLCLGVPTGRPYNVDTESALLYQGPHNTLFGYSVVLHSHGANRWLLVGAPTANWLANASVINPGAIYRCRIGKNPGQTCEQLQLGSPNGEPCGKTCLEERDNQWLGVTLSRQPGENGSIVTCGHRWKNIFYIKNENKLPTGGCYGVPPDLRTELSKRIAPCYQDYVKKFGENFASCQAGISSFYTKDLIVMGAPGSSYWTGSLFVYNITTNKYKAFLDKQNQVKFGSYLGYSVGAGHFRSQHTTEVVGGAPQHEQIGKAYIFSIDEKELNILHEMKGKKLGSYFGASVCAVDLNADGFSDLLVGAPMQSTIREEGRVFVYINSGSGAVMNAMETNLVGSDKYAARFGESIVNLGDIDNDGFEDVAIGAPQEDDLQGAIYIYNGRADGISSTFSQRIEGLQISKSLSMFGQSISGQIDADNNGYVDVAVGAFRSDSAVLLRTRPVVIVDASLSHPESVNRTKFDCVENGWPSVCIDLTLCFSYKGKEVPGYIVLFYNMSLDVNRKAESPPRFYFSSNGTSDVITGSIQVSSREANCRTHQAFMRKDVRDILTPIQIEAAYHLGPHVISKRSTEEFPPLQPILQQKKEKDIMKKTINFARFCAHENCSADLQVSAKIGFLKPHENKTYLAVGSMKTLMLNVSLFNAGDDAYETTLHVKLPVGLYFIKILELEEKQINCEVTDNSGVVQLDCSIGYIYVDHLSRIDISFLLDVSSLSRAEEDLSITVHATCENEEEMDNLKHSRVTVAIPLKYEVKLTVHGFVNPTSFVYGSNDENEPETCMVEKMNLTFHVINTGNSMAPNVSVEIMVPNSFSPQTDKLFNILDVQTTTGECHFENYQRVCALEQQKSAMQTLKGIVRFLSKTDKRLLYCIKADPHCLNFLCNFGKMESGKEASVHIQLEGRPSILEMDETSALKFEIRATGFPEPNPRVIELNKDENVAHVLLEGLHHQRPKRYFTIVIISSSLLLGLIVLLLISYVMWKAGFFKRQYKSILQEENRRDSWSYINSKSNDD
Starred values were filed as active, the others as inactive; [ ] = another dose, or the depositor's remark.

How did O=C(Cc1cccs1)N1CCCC(c2nc3c(nnn3Cc3ccccc3Cl)c(=O)[nH]2)C1 (stereo not drawn) do in these assays?
LAP4 TOR yeast: 95; MEP2-GFP yeast: 294*[may fluoresce violet]; RPL19A TOR yeast: 50*[may fluoresce violet]; AGP1-GFP MLPCN: inconclusive; CIT2 TOR yeast: inconclusive; VLA-4 inh: -3

What do the screens show for `COc1ccccc1NC(=S)NNC(=O)c1ccncc1`?
LAP4 TOR yeast: 86; MEP2-GFP yeast: 191*[may fluoresce violet]; RPL19A TOR yeast: 51; AGP1-GFP MLPCN: 18; CIT2 TOR yeast: inconclusive; VLA-4 inh: -1

How did COc1cccc2c1Oc1ncccc1N(C(=O)CCC(=O)NCc1ccc(C)cc1)C2 do in these assays?
LAP4 TOR yeast: 94; MEP2-GFP yeast: 92; RPL19A TOR yeast: 93; AGP1-GFP MLPCN: 100; CIT2 TOR yeast: 91; VLA-4 inh: 1

Results for COc1cc(/C=N/O)ccc1Oc1cnccn1 ?
LAP4 TOR yeast: 89; MEP2-GFP yeast: 104; RPL19A TOR yeast: 106; AGP1-GFP MLPCN: 102; CIT2 TOR yeast: 109; VLA-4 inh: 5

What do the screens show for `O=[N+]([O-])c1cccc(-c2nnc(-c3ccccc3)o2)c1`?
LAP4 TOR yeast: 94; MEP2-GFP yeast: 99; RPL19A TOR yeast: 95; AGP1-GFP MLPCN: 92; CIT2 TOR yeast: 97; VLA-4 inh: 4

Results for N#Cc1c(-c2ccccc2)nc2n1CCS2 ?
LAP4 TOR yeast: 120; MEP2-GFP yeast: 96; RPL19A TOR yeast: 42*[may fluoresce violet]; AGP1-GFP MLPCN: inconclusive; CIT2 TOR yeast: inconclusive; VLA-4 inh: 0

How did CON(C)C(=O)CC(CNC(=O)OC(C)(C)C)c1ccc(Cl)cc1 (stereo not drawn) do in these assays?
LAP4 TOR yeast: 116; MEP2-GFP yeast: 106; RPL19A TOR yeast: 102; AGP1-GFP MLPCN: 109; CIT2 TOR yeast: 107; VLA-4 inh: -5

How did CCn1c(SCC(=O)N2CCCCC2)nc2c1c(=O)n(C)c(=O)n2C do in these assays?
LAP4 TOR yeast: 90; MEP2-GFP yeast: 393*[may fluoresce violet]; RPL19A TOR yeast: 62; AGP1-GFP MLPCN: 14; CIT2 TOR yeast: inconclusive; VLA-4 inh: -4

Results for COc1ccc(/C=N/Nc2nc(C)cc(=O)[nH]2)cc1OC ?
LAP4 TOR yeast: 96; MEP2-GFP yeast: 107; RPL19A TOR yeast: 101; AGP1-GFP MLPCN: 104; CIT2 TOR yeast: 103; VLA-4 inh: 2

Results for Cc1ccc(NC(=O)NC2=N/C(=C(/C#N)C(=O)N3CCCC3)c3ccccc32)cc1 ?
LAP4 TOR yeast: 103; MEP2-GFP yeast: 237*[may fluoresce violet]; RPL19A TOR yeast: 21*[may fluoresce violet]; AGP1-GFP MLPCN: inconclusive; CIT2 TOR yeast: inconclusive; VLA-4 inh: 32

Results for Cc1ccccc1NC(=O)C1CCN(c2cc(-c3ccccc3)nc3ncnn23)CC1 ?
LAP4 TOR yeast: 61; MEP2-GFP yeast: 257*[may fluoresce violet]; RPL19A TOR yeast: 60; AGP1-GFP MLPCN: inconclusive; CIT2 TOR yeast: inconclusive; VLA-4 inh: 1

What do the screens show for `O=C1c2ccccc2C(=O)C1c1ccccn1`?
LAP4 TOR yeast: 106; MEP2-GFP yeast: 107; RPL19A TOR yeast: 92; AGP1-GFP MLPCN: 114; CIT2 TOR yeast: 88; VLA-4 inh: 4

How did O=C(Cc1ccc(-c2ccccc2)cc1)Nc1ccccn1 do in these assays?
LAP4 TOR yeast: 85; MEP2-GFP yeast: 111; RPL19A TOR yeast: 98; AGP1-GFP MLPCN: 97; CIT2 TOR yeast: 101; VLA-4 inh: -5

What do the screens show for `COc1cc2cc(CN(C(=O)Nc3ccccc3)C3CCCC3)c(=O)[nH]c2cc1OC`?
LAP4 TOR yeast: 100; MEP2-GFP yeast: 379*[may fluoresce violet]; RPL19A TOR yeast: 38*[may fluoresce violet]; AGP1-GFP MLPCN: inconclusive; CIT2 TOR yeast: inconclusive; VLA-4 inh: -2

What do the screens show for `Cc1ccc2cc3cc(C(=O)NC4CC4)oc3nc2c1`?
LAP4 TOR yeast: 108; MEP2-GFP yeast: 107; RPL19A TOR yeast: 83; AGP1-GFP MLPCN: 81; CIT2 TOR yeast: 78; VLA-4 inh: 2

How did CCOc1ncccc1C(=O)Nc1ccc(OC)c(S(=O)(=O)N2CCCCC2)c1 do in these assays?
LAP4 TOR yeast: 95; MEP2-GFP yeast: 102; RPL19A TOR yeast: 100; AGP1-GFP MLPCN: 109; CIT2 TOR yeast: 106; VLA-4 inh: -1

How did CCOc1cc(C)c(S(=O)(=O)N2CCCC2)cc1C do in these assays?
LAP4 TOR yeast: 154*; MEP2-GFP yeast: 93; RPL19A TOR yeast: 86; AGP1-GFP MLPCN: 91; CIT2 TOR yeast: 65; VLA-4 inh: 36

What do the screens show for `N/C(=N\OC(=O)c1ccc2ccccc2c1)c1ccccc1Cl`?
LAP4 TOR yeast: 123; MEP2-GFP yeast: 96; RPL19A TOR yeast: 89; AGP1-GFP MLPCN: 65; CIT2 TOR yeast: 160*; VLA-4 inh: -6

What do the screens show for `COc1ccc(NC(=O)Nc2ccon2)cc1OC`?
LAP4 TOR yeast: 73; MEP2-GFP yeast: 105; RPL19A TOR yeast: 119; AGP1-GFP MLPCN: 97; CIT2 TOR yeast: 100; VLA-4 inh: -1

How did CN(C)C(CNC(=O)c1ccc(-c2ccccc2)cc1)c1ccccc1 (stereo not drawn) do in these assays?
LAP4 TOR yeast: 125; MEP2-GFP yeast: 103; RPL19A TOR yeast: 104; AGP1-GFP MLPCN: 107; CIT2 TOR yeast: 98; VLA-4 inh: 12

What do the screens show for `O=C(Nc1cccnc1)c1ccc(-c2ccc(Cl)cc2)o1`?
LAP4 TOR yeast: 245*; MEP2-GFP yeast: 88; RPL19A TOR yeast: 84; AGP1-GFP MLPCN: 74; CIT2 TOR yeast: 66; VLA-4 inh: -7

What do the screens show for `COC(=O)c1sc(-c2ccc(C(C)(C)C)cc2)cc1NC(=O)CCC(=O)O`?
LAP4 TOR yeast: 69; MEP2-GFP yeast: 118; RPL19A TOR yeast: 40*; AGP1-GFP MLPCN: 20; CIT2 TOR yeast: 86; VLA-4 inh: -9

What do the screens show for `Oc1ccc(C2C(c3ccccc3)=NN=C(c3ccccc3F)N2O)c(O)c1` (stereo not drawn)?
LAP4 TOR yeast: 84; MEP2-GFP yeast: 211*[may fluoresce violet]; RPL19A TOR yeast: 36*[may fluoresce violet]; AGP1-GFP MLPCN: 22; CIT2 TOR yeast: inconclusive; VLA-4 inh: 7

Results for COc1cc(/C=N/NC(=O)c2cc3c(ccc4ccccc43)o2)cc(OC)c1O ?
LAP4 TOR yeast: 80; MEP2-GFP yeast: 245*[may fluoresce violet]; RPL19A TOR yeast: 19*[may fluoresce violet]; AGP1-GFP MLPCN: inconclusive; CIT2 TOR yeast: inconclusive; VLA-4 inh: 1

Results for COC(=O)c1sc(-c2ccc(Cl)cc2)cc1NC(=O)/C=C/C(=O)O ?
LAP4 TOR yeast: 65; MEP2-GFP yeast: 351*[may fluoresce violet]; RPL19A TOR yeast: 43*[may fluoresce violet]; AGP1-GFP MLPCN: inconclusive; CIT2 TOR yeast: inconclusive; VLA-4 inh: -33
